# Shiga toxin inh – blocks Shiga toxin action in Vero cells; AID 2315; Vero cells, Shiga toxin protein synthesis inhibition reporter; inhibition, % at 38.7 µM; actives 9.2% (n = 290,000); in the data active means inhibition mostly above about 28%, no sharp cut-off; inactive means mostly below about 43%; further: 0% is about no effect
# Pf growth 48h – inhibits P. falciparum growth in the first generation, 48 h | Potency, µM (highest dose often 28.7 µM), without a hit: top-dose activity change, negative = inhibition, actives largely listed as inhibitors | P. falciparum luciferase growth in erythrocytes, 48 h | actives 5.9% (n = 310,000); further: potency means the concentration at half of the fitted maximal effect; on the % scale 0 is the no-effect control and ±100 the full control effect
#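 Luciferase-expressing P. falciparum in infected erythrocytes (2% hematocrit, 0.1% parasitemia final) in RPMI 1640/0.5% Albumax were exposed to compound for 48 hours at 37 C, 5% CO2; growth read as luminescence.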
# CHX counter – affects cycloheximide protein synthesis inhibition readout, counter-screen; cell reporter, cycloheximide protein synthesis inhibition counterscreen; max response, %; actives 12% (n = 300,000); AID 2314; in the data active means max response mostly above about 13%, no sharp cut-off; inactive means mostly below about 14%; further: read at 38.3 µM for the half of the compounds with a filed dose; 0% is about no effect
# Pf growth 96h – inhibits malaria parasite growth, 96 h. P. falciparum luciferase reporter growth, 96 h. Potency, µM (top dose mostly 28.7 µM), inactives show at the highest dose activity change, negative = inhibition, actives largely listed as inhibitors. actives 6.9% (n = 320,000); further: potency means the concentration at half of the fitted maximal effect; on the % scale 0 is the no-effect control and ±100 the full control effect
#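 Plates of compound plus infected erythrocytes (2% hematocrit, 0.05% parasitemia final) incubate 96 hours, 37 C, 5% CO2. Detection reagent added; reduced luminescence from the parasites' luciferase reporter flags inhibition.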
# * marks the source's active call; other numbers are inactive results; ? = inconclusive; / = no result shown. Compounds with a hit are over-represented: about 21% of the library has one in this group of screens. Unless noted, the call rests on the fitted dose curve; in most records, active means well fitted inhibition curve with a large enough effect; inconclusive means small, poorly fitted or top-dose-only effect, or another doubt; inactive means no such curve, though single readings can be large or run the other way.
SMILES,Shiga toxin inh,Pf growth 48h,CHX counter,Pf growth 96h
N#C/C(=C\c1ccc(N2CCCC2)c([N+](=O)[O-])c1)c1nc2ccccc2[nH]1,112*,?,50*,84%
COc1cc(C(=O)Nc2nc3ccc(S(C)(=O)=O)cc3s2)cc(OC)c1C,4,?,7,7.4µM*
Cc1cc(SCC(=O)NC(=O)c2cccn2C)nc2ccccc12,-7,111%,-2,0%
CCCCCC=CCC=CCCCCCCCC(=O)OCC,/,-6%,/,2%
CC(C)Cc1cc(C(C)(C)C)ccc1OC(=S)N(C)C,-9,61%,-4,-26%
O=C(NCCS(=O)(=O)N1CCCCCC1)c1ccccc1,/,2%,/,7%
C=CCn1c(SCC(=O)NC(=O)c2cccn2C)nc2ccccc2c1=O,1,3.7µM*,10,10%
CN(C)CCNC(=O)C(=O)Nc1ccc2c(c1)N(S(=O)(=O)c1cccs1)CCC2,/,?,/,13µM*
NC(=S)N/N=C/c1ccccc1OC(=O)/C=C/c1ccccc1,15,?,2,?

# Bioassay records: PubChem BioAssay, National Center for Advancing Translational Sciences (NCATS)
